# Results taken from PubChem BioAssay.
# Activity calls are given as the source filed them.
# Key:
# [1] = test system: Plasmodium falciparum Sir2 (PF13_0152, Sir2A); test: Plasmodium falciparum Sir2A binding compounds – biochemical, small-molecule microarray, 635 nm fluorescence, primary screen (AID 1098); settings: fluorescence 635 nm, higher = more signal;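 further: score merges spot fluorescence intensity with its signal-to-noise ratio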
# [2] = probe aDKK1 binding to arrayed compounds – biochemical, biotinylated probe, 635/667 nm fluorescence, primary screen (AID 1099); settings: small-molecule microarray, higher = more signal;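 further: score merges 667nm spot fluorescence with signal to noise across triplicate slides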
# [3] = probe aCHRDL2 binding to arrayed compounds – biochemical, biotinylated probe, 635/667 nm fluorescence, primary screen (AID 1100); settings: small-molecule microarray, higher = more signal
# [4] = change in splice reporter luminescence, either direction, cell-based, HEK293, spliceosome inhibition project, primary screen (AID 1101); settings: HEK293 splicing luciferase reporter, 24 h, higher = more signal, called active from +8 up or from −8 down;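 further: HEK293 cells carrying a splicing-competent luciferase reporter gene; test concentration not given here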
# [5] = target: Fibroblast growth factor 10 (Homo sapiens) (UniProt O15520); test: compounds binding fibroblast growth factor 10 – biochemical, small-molecule microarray, 635 nm fluorescence, primary screen (AID 1102); settings: FGF10 binding, fluorescence 635 nm, higher = more signal
# [6] = test system: glycogen synthase kinase-3 (GSK3A per assay name; protocol says GSK3B); test: compounds binding glycogen synthase kinase-3 – biochemical, small-molecule microarray, 635 nm fluorescence, GSK3A, primary screen (AID 1103); settings: fluorescence 635 nm, higher = more signal; further: the record names both GSK3A and GSK3B
# [7] = target: Epidermal growth factor receptor (Homo sapiens) (UniProt P00533); test: compounds binding epidermal growth factor receptor – biochemical, small-molecule microarray, 635 nm fluorescence, primary screen (AID 1104); settings: EGFR binding, higher = more signal;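 further: score merges 667 nm emission intensity with spot signal to noise over triplicate slides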
# [8] = target: Follistatin-related protein 3 (Homo sapiens) (UniProt O95633); test: compounds binding follistatin-related protein 3 – biochemical, small-molecule microarray, 635 nm fluorescence, primary screen (AID 1105); settings: FSTL3 binding, higher = more signal;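 further: score merges emission near 667 nm and signal to noise per printed spot across three slides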
# [9] = target: Dickkopf-related protein 1 (Homo sapiens) (UniProt O94907); test: small molecules binding DKK1 protein – biochemical, small-molecule microarray, 635 nm fluorescence scan, primary screen (AID 1106); settings: higher = more signal;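 further: score merges emission near 667 nm with signal to noise over three replicate slides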
# [10] = test system: Inhibin beta A chain (activin A); test: small molecules binding activin A – biochemical, small-molecule microarray, 635 nm fluorescence scan, primary screen (AID 1107); settings: INHBA, higher = more signal;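 further: mouse activin A protein probed at 4.33 µg/mL on printed slides; score merges bound-protein fluorescence near 667 nm with spot signal-to-noise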
# [11] = test system: Human papillomavirus type 1a protein E7 (residues 44-93); test: small molecules binding HPV E7 44-93 – biochemical, small-molecule microarray, residues 44-93, 635 nm fluorescence, primary screen (AID 1108); settings: fluorescence 635 nm, higher = more signal;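 further: E7 fragment applied at 1 µg/mL in TBST for 1 h at 4 C; score combines spot fluorescence with its signal to noise ratio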
# [12] = hepatitis C replication reporter changes, two-sided – Huh7 cells, luciferase reporter, HCV replication inhibitor project, primary screen (AID 1109); settings: Huh7 HCV replicon luciferase reporter, 48 h; higher = more signal;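 further: huh7 hepatoma cells harbouring a luciferase neomycin HCV replicon reporter; luciferase luminescence as measure of HCV replicon replication; test concentration not given here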
# [13] = target: Left-right determination factor 2 (Homo sapiens) (UniProt O00292); test: small molecules binding LEFTY2 protein – biochemical, small-molecule microarray, 635 nm fluorescence scan, primary screen (AID 1110); settings: higher = more signal
# [14] = target: Calmodulin-1 (Homo sapiens) (UniProt P0DP23); test: small molecules binding calmodulin-1 with EGTA – biochemical, small-molecule microarray, Cy5-labelled CALM1, profiling panel (AID 1111); settings: Cy5-CALM1 binding fluorescence, higher = more signal;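 further: labelled calmodulin applied in Tris saline Tween buffer holding calcium plus EGTA and DTT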
# [15] = target: Calmodulin-1 (Homo sapiens) (UniProt P0DP23); test: small molecules binding Ca-loaded calmodulin-1 – biochemical, small-molecule microarray, Cy5-labelled CALM1, plus calcium, artefact control for SMM control-protein annotation, profiling panel (AID 1112); settings: Cy5-CALM1 binding fluorescence, higher = more signal;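 further: score merges spot fluorescence with signal to noise from triplicate slides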
# [16] = probe aWnt5a binding to arrayed compounds – biochemical, biotinylated probe, 635/667 nm fluorescence, primary screen (AID 1113); settings: small-molecule microarray, higher = more signal;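 further: score merges 667 nm fluorescence intensity with signal-to-noise per printed feature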
# [17] = probe aShh binding to arrayed compounds – biochemical, biotinylated probe, 635/667 nm fluorescence, primary screen (AID 1114); settings: small-molecule microarray, higher = more signal;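 further: probe is biotin-labelled aShh protein from a stem cell growth factor screen; measures binding of labelled protein to compounds printed on the slide; score merges feature fluorescence at 667 nm with signal-to-noise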
# [18] = probe aNog binding to arrayed compounds – biochemical, biotinylated probe, 635/667 nm fluorescence, primary screen (AID 1115); settings: small-molecule microarray, higher = more signal;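 further: probe is biotinylated aNog protein used at 0.15 µg/mL for 1 h at 4 C; z-score combines 667 nm fluorescence of each spot with its signal to noise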
# [19] = target: Torsin-1A-interacting protein 1 (Homo sapiens) (UniProt Q5JTV8); test: compound microarray binding of lysate hLAP1 – cell lysate, small-molecule microarray, COS7 lysate, 635/667 nm fluorescence, primary screen (AID 1116); settings: 635 nm fluorescence, higher = more signal
# [20] = target: Alpha-bungarotoxin (Bungarus multicinctus) (UniProt P60615); test: compounds binding labelled alpha-BTX control protein – biochemical, small-molecule microarray, Alexa647 label, 635/667 nm fluorescence, artefact control for SMM control protein annotation, profiling panel (AID 1117); settings: alpha-BTX-A647 binding fluorescence, higher = more signal
# Chain of Alpha-bungarotoxin (Bungarus multicinctus) (P60615 whole entry, looked up): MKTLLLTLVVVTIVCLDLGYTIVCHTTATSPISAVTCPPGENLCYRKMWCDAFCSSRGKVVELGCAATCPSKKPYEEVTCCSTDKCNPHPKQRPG
# Chain of Torsin-1A-interacting protein 1 (Homo sapiens) (Q5JTV8 whole entry, looked up): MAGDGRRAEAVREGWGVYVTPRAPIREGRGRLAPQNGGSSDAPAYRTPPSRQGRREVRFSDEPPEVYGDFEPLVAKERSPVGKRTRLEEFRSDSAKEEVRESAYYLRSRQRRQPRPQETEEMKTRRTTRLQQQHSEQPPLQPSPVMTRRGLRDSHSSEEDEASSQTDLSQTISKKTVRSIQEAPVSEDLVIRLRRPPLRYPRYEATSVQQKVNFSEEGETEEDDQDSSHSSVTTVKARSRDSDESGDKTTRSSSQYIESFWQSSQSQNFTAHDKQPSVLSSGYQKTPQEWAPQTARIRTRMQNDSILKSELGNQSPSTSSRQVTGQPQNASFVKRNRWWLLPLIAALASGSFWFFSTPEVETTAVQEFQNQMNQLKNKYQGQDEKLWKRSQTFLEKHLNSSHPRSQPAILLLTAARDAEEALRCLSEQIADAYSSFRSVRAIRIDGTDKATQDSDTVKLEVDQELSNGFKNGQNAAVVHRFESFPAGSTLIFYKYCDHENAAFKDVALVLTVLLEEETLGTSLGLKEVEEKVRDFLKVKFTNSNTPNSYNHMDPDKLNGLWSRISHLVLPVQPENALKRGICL
# Chain of Dickkopf-related protein 1 (Homo sapiens) (O94907 whole entry, looked up): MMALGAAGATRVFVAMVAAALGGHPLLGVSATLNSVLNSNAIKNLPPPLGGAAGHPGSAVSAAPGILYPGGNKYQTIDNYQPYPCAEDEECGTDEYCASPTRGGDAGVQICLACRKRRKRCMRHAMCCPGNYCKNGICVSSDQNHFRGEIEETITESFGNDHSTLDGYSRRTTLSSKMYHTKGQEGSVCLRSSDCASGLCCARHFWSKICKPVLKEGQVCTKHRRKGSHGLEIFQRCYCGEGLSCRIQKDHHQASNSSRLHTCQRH
# Chain of Epidermal growth factor receptor (Homo sapiens) (P00533 whole entry, looked up): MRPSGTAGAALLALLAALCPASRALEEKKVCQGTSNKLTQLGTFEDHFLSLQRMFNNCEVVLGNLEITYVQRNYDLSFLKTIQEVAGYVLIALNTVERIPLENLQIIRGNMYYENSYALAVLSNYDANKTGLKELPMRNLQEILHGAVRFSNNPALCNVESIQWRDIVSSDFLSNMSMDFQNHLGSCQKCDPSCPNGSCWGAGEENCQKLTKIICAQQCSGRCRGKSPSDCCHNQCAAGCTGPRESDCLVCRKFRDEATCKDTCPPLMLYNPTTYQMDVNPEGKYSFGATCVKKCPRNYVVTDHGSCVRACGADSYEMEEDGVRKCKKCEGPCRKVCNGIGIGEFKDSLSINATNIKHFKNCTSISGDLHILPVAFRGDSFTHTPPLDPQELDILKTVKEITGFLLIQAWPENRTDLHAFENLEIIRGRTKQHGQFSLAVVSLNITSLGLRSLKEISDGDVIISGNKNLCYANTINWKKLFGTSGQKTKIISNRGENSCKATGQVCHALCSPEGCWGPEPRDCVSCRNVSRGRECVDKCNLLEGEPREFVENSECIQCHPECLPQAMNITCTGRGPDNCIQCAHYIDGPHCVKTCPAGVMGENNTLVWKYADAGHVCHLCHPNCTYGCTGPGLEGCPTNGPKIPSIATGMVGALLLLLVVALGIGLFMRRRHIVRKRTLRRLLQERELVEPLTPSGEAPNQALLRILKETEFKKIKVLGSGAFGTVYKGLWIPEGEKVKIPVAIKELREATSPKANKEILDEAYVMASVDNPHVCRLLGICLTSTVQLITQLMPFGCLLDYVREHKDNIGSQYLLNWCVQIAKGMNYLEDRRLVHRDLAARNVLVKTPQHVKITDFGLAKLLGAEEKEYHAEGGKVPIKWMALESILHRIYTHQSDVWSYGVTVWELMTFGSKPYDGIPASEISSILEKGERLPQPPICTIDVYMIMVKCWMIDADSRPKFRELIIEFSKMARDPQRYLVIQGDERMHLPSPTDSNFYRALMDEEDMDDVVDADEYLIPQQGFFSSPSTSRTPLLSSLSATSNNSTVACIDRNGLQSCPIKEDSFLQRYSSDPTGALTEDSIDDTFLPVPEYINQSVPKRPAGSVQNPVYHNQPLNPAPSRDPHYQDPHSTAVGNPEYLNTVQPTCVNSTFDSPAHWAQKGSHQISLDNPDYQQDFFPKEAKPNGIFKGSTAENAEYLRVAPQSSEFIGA
# Chain of Follistatin-related protein 3 (Homo sapiens) (O95633 whole entry, looked up): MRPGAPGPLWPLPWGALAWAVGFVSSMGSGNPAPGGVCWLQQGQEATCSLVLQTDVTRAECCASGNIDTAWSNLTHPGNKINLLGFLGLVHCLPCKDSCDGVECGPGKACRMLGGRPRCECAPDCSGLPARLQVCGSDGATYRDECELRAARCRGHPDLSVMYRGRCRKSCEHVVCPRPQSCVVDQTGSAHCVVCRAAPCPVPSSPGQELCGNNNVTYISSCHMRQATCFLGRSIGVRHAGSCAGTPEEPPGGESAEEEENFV
# Chain of Left-right determination factor 2 (Homo sapiens) (O00292 whole entry, looked up): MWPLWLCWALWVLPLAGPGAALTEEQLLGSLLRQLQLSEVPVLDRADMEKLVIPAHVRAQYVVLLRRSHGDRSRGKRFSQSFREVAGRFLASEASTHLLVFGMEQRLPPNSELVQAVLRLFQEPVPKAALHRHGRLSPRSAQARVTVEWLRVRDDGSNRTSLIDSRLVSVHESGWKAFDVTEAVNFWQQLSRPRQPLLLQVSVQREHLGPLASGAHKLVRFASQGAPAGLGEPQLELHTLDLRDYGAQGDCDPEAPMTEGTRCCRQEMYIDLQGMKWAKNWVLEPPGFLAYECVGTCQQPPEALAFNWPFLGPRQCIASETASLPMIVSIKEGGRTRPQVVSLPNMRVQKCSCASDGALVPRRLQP
# Chain of Fibroblast growth factor 10 (Homo sapiens) (O15520 whole entry, looked up): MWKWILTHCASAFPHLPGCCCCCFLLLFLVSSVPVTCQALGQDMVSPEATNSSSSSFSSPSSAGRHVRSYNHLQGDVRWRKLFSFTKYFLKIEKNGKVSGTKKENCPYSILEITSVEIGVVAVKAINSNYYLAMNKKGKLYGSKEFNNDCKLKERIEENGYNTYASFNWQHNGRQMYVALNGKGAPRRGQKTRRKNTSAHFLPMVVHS
SMILES,composite z-score [1],composite z-score [2],composite z-score [3],z-score [4],composite z-score [5],composite z-score [6],composite z-score [7],composite z-score [8],composite z-score [9],composite z-score [10],composite z-score [11],z-score [12],composite z-score [13],composite z-score [14],composite z-score [15],composite z-score [16],composite z-score [17],composite z-score [18],composite z-score [19],composite z-score [20]
[N-]=[N+]=Nc1ccccc1[C@@H]1OC(c2ccc(OCCCO)cc2)=N[C@]1(CCS(=O)(=O)c1ccccc1)C(N)=O,1.37,0.708,1.25,-0.752 (inactive),1.09,1.23,0.0129,1.22,-0.329,0.992,1.38,0.272,-0.109,0.925,0.629,0.29,0.57,1.51,1.81,0.992
NC(=O)NCC#Cc1ccc2c(c1)[C@]1(C(=O)N2)[C@H](c2ccccc2OCCO)N2[C@H](c3ccccc3)[C@H](c3ccccc3)OC(=O)[C@H]2[C@@H]1C(=O)Nc1nc2ccccc2s1,0.134,-0.0335,0.483,0.663 (inactive),0.271,-0.175,-0.209,0.429,0.0336,0.52,1.36,-0.809,0.0464,0.873,0.745,-0.0944,-0.266,0.448,0.286,1.29
CO[C@H]1O[C@H](CO)[C@@H](OC(=O)Nc2ccc(C(F)(F)F)cc2)[C@H](OC(=O)Nc2ccc3c(c2)OCO3)[C@@H]1OC(=O)Nc1ccc2c(c1)OCO2,1.06,0.346,0.284,-1.29 (inactive),1.41,1.2,0.587,0.527,0.711,0.543,0.335,-2.44,0.819,0.784,-0.764,0.101,0.221,1.71,1.34,0.943
CN1C(=O)C2C=CC(C(O)C3CC=CCC3)N(N(c3ccccc3)c3ccccc3)C2C1=O (stereo not given),0.206,0.244,0.944,0.773 (inactive),-0.291,-1.64,0.664,0.184,0.175,1.87,-1.02,-0.155,0.411,-0.549,-0.75,0.027,-0.0322,-0.0446,0.533,0.141
Cc1ccc(S[C@]2(C(=O)NCCCN(C)C)CC(=O)N(Cc3cc(C(F)(F)F)cc(C(F)(F)F)c3)[C@@H]2c2ccc(CO)cc2I)cc1,-0.0355,0.703,0.879,-0.0675 (inactive),-0.833,-2.21,-1.18,-1.71,-1.53,0.835,-0.0139,-2.1,-0.664,0.325,0.764,0.299,0.242,1.73,0.215,0.0119
CC1CC/C=C\[C@H]2OC34C=CCN(Cc5ccccc5)C(=O)[C@H]3N(CCCO)C(=O)[C@@H]4C2C(=O)O1 (stereo not given in full),0.881,-0.307,0.45,-0.0477 (inactive),-1.14,-0.657,-0.574,-1.07,-0.538,-0.192,-0.537,-1.29,-2.03,-0.226,0.876,-0.202,-0.449,0.0522,-0.0302,-0.973
CC(C)C(CO)N1C(=O)[C@@H]2C3C(=O)OCCC/C=C\[C@H]3OC23C=CCN(CCN2CCOCC2)C(=O)[C@@H]13 (stereo not given in full),-0.768,-0.355,-0.45,0.963 (inactive),0.0971,0.0585,-0.203,0.0915,0.284,0.88,-0.729,0.0618,0.0228,-0.799,-0.386,-0.0529,-0.209,-0.238,1.38,-1.6
CO[C@H]1O[C@H](CO)[C@@H](OC(=O)Nc2cccc(F)c2)[C@H](OC(=O)Nc2ccccc2)[C@@H]1OC(=O)Nc1ccccc1,0.931,0.433,0.824,-1.24 (inactive),1.35,1.28,0.397,1.2,-0.259,0.489,1.26,-3.23,0.071,0.471,-0.365,0.0257,0.365,0.883,0.642,0.0941
C=CCC(OC(C)=O)[C@@H]1[C@@H](N(Cc2ccc(-c3cccc(C(F)(F)F)c3)o2)C(=O)c2ccc(C)cc2)c2cc(OCCCO)ccc2N1C(=O)Cc1ccc2ccccc2c1 (stereo not given in full),-0.291,-0.183,0.314,-0.337 (inactive),-0.0662,-1.46,-0.206,-0.458,-0.214,1.14,-0.312,0.237,-0.628,-0.424,-0.352,-0.0704,-0.237,-0.122,-0.127,0.236
COCCOC(=O)N1C(=O)[C@@]2(c3cc(C#CCC(C(=O)OC)C(=O)OC)ccc31)[C@H](C(=O)N1CCN(c3ncccn3)CC1)[C@H]1C(=O)O[C@H](c3ccccc3)[C@H](c3ccccc3)N1[C@@H]2c1ccccc1OCCO,0.664,-0.0805,-0.408,0.476 (inactive),1.33,1.3,0.926,1.38,0.962,0.286,1.38,-1.94,1.16,0.875,-0.487,-0.0403,-0.17,-0.141,0.351,1.29
COC(=O)C(CC#Cc1ccc2c(c1)[C@]1(C(=O)N2)[C@H](C(=O)Nc2nc3ccccc3s2)[C@H]2C(=O)O[C@H](c3ccccc3)[C@H](c3ccccc3)N2[C@@H]1c1ccc(O)cc1)C(=O)OC,1.18,0.381,0.454,-0.204 (inactive),1.28,1.29,0.642,1.4,0.829,0.381,1.45,-0.801,0.829,0.728,0.255,0.027,-0.0977,0.406,1.89,0.982
